Experimental data reported in PubChem BioAssay (NCATS).
Results filed as inconclusive are left out. Unmarked numbers belong to inactive results. Activity calls are given as the source filed them. Calls follow the shape of the dose curve; as a rule, active = well fitted cell-killing curve with a large enough effect; inconclusive = small, poorly fitted or top-dose-only effect; inactive = flat fitted curve, though single readings scatter.

test: Cell Viability - LYMP2-010 (AID 981); settings: LYMP2-010 lymphoblastoid cell viability, qHTS; series mostly up to 92.2 µM; activity, negative = cytotoxicity: at the top concentration; also: nearly all actives have a fitted effect of over 55% in size
Text: NIH Chemical Genomics Center [NCGC]
NIH Molecular Libraries Screening Centers Network [MLSCN]
National Institutes of Environmental Health Sciences [NIEHS]
National Toxicology Program [NTP]
We have developed a 1536-well cell-based assay for quantitative high throughput screening (qHTS) against a number of cell lines to determine in vitro cytotoxicity of small molecules. This particular assay uses a human lymphoblastoid cell line (LYMP2-010) purchased from Coriell Institute for Medical Research.
NCGC Assay Protocol Summary:
The CellTiter-Glo luminescent cell viability assay (Promega) is a homogeneous method to measure the number of viable cells in culture. The end point readout of this assay is based on quantitation of intracellular ATP, an indicator of metabolic activity, using the luciferase reaction. Luciferase catalyzes the oxidation of beetle Luciferin to oxyluciferin and light in the presence of ATP. The luminescent signal is proportional to amount of ATP present.
Using the CellTiter-Glo luminescent cell viability assay, the amount of cellular ATP was measured in the lymphoblastoid cell line with complete culture medium following compound treatment for 24 hours. The assay was performed in opaque white Kalypsys 1536-well plates. In the screen, tetraoctylammonium bromide was used as positive control. Library compounds were measured for their ability to cause acute toxicity in the cell line, as reflected by a decrease in intracellular ATP levels, in a concentration-dependent manner. […] AC50 values were determined from concentration-response data modeled with the standard Hill equation.
qHTS protocol for CellTiter Glo lymphoblastoid cellular assay
[Step] [Parameter] [Value] [Description]
1. Reagent; 5 uL; 2500 lymphoblastoid cells/well
2. Time; 5 hr; 37 C incubation
4. Controls; 23 nL; Tetraoctylammonium bromide 6.4pM to 92 uM
5. Time; 24 hr; 37 C incubation
6. Reagent; 5 uL; CellTiter Glo reagent
7. Time; 30 min; Room Temperature
8. Detection; Luminescence; Viewlux plate reader
Keywords: cell viability, cytotoxicity, lymphoblastoid cell line, luminescence, NTPHTS, NTPHTS_NCGC, NIEHS, DSSTox, MLSMR, MLSCN, NIH Roadmap, qHTS, NCGC
% is scaled to controls: 0 for no effect and ±100 for the full control effect; potency is read from the fitted curve at half-maximal effect.

Compared with `CN=C=O`, `CN(C)N=O` is higher in “activity, negative = cytotoxicity” value: -15.1% for the first, -11.2% for the second.

Going from `Cc1cc(C)cc(OP(=O)(Oc2cc(C)cc(C)c2)Oc2cc(C)cc(C)c2)c1` to `Cc1cc(-c2cc(C)c(N)c(C)c2)cc(C)c1N`, the “activity, negative = cytotoxicity” value rises from -34.7% to -16.6%.

Compared with `ClCc1ccccn1`, `ClC(Cl)c1ccccc1` is higher in “activity, negative = cytotoxicity” value: -3.47% for the first, -1.86% for the second.

Compared with `O=C(O)C(Br)Br`, `O=C(O)C(Cl)(Cl)Br` is higher in “activity, negative = cytotoxicity” value: -27.9% for the first, -13.1% for the second.

Compared with `CCCCOC(C)=O`, `CCCCOC(=O)c1ccccc1N` is lower in “activity, negative = cytotoxicity” value: -11.7% for the first, -19.3% for the second.

Going from `CCN(CC)N=O` to `CCOS(C)(=O)=O`, the “activity, negative = cytotoxicity” value falls from -0.0706% to -3.3%.

Compared with `NNC(N)=S`, `N#C/C(N)=C(/N)C#N` is higher in “activity, negative = cytotoxicity” value: -4.54% for the first, -1.79% for the second.

Compared with `Nc1ccc(Cl)c(Cl)c1`, `Oc1ccc(Cl)c(Cl)c1Cl` is lower in “activity, negative = cytotoxicity” value: -0.946% for the first, -5.4% for the second.

First: O=[N+]([O-])c1c(Cl)c(Cl)c(Cl)c(Cl)c1Cl
Second: Oc1c(Cl)c(Cl)cc(Cl)c1Cl
The “activity, negative = cytotoxicity” value of the first is higher: -9.13% for the first, -13.5% for the second.

Going from `[N-]=[N+]=[N-]` to `CN(C)C(=O)Nc1ccc(Cl)cc1`, the “activity, negative = cytotoxicity” value falls from -4.82% to -4.99%.

Going from `CCOC(=O)C1OC1(C)c1ccccc1` (stereo not given) to `CC(C)(C)OOC(=O)c1ccccc1`, the “activity, negative = cytotoxicity” value rises from -15.3% to -11.8%.

Compared with `Nc1ccc([N+](=O)[O-])cc1[N+](=O)[O-]`, `O=[N+]([O-])c1ccc(Cl)cc1` is higher in “activity, negative = cytotoxicity” value: -10.2% for the first, -3.62% for the second.

Compared with `C=CCCC#N`, `Cl/C=C\Cl` is higher in “activity, negative = cytotoxicity” value: -13.1% for the first, -5.13% for the second.

First: O=C(Cc1ccccc1)OCc1ccccc1
Second: CC(C)(OOC(C)(C)c1ccccc1)c1ccccc1
The “activity, negative = cytotoxicity” value of the first is higher: -6.21% for the first, -16.6% for the second.

Going from `FC(Cl)(Cl)Cl` to `Clc1ccc(C(Cl)(Cl)Cl)c(Cl)c1`, the “activity, negative = cytotoxicity” value falls from -4.13% to -5.1%.

Going from `Cc1cnc[nH]1` to `Cc1cccc(C)c1N`, the “activity, negative = cytotoxicity” value falls from 1.5% to -30.6%.

Going from `c1ccoc1` to `CC(C)(C)c1ccccc1O`, the “activity, negative = cytotoxicity” value falls from 3.11% to -8.95%.

Going from `Nc1ccc(Cc2ccc(N)c(Cl)c2)cc1Cl` to `CN(C)C(=O)Nc1cccc(C(F)(F)F)c1`, the “activity, negative = cytotoxicity” value rises from -16.5% to -12.4%.

Compared with `CCCCNC(=O)n1c(NC(=O)OC)nc2ccccc21`, `CCCCCCCCCCCCCl` is higher in “activity, negative = cytotoxicity” value: -25.6% for the first, -9.11% for the second.

For `CC(C)[C@]12CC(=O)[C@H](C)[C@H]1C2`, the “activity, negative = cytotoxicity” value was -6.54%.

With `Cc1ccc(N)c(N)c1` the Potency was 12.6 µM (active).
